Experimental findings from PubChem BioAssay AID686979 (National Center for Advancing Translational Sciences (NCATS), 2013) are described below.

Values joined by “and” are separate entries in the source; they are usually repeats but may differ in a detail not shown here. Identical values can stand only once. In all, about 420,000 compounds went through this assay and about 50,000 (12%) were called active. Entries that show only a call come without a potency. Roughly 26% stayed inconclusive and do not appear here. Calls follow the shape of the dose curve; as a rule, active = well fitted inhibition curve with a large enough effect; inconclusive = small, poorly fitted or top-dose-only effect; inactive = flat fitted curve, though single readings scatter. Many of the other results were omitted from the sample, so actives are more common in it than they were. Some compounds were tested as several samples or in several runs, with calls that do not always agree.
Potency is read from the fitted curve at half-maximal effect.

The nature of the assay: qHTS for Inhibitors of human tyrosyl-DNA phosphodiesterase 1 (TDP1): qHTS in cells in presence of CPT. Also: nearly all actives have a fitted effect of over 55% in size. Particulars: chicken DT40 Tdp1-/-;hTDP1 cells + 20 nM CPT, ATP luminescence, 48 h; series mostly up to 46.2 µM. In short, it runs like this: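 Chicken DT40 Tdp1-/- cells stably complemented with human TDP1 were seeded at 400 cells/well in medium containing 20 nM camptothecin, exposed to pin-transferred compounds, and grown at 37 °C for at least 48 hr. Viability was read as ATP luminescence.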
For orientation: qHTS replaces the single test concentration by a dilution series.
For the molecule `COc1ccc(C(=O)OCC(=O)Nc2ccc3[nH]c(=O)[nH]c3c2)c(OC)c1OC`, the Potency entry is “inactive”.

Turning to `CC1(C(=O)NS(=O)(=O)c2cccc(F)c2)CCN1C(=O)Cc1cc(F)ccc1F` (configuration not stated), the Potency entry is “inactive”.

Consider `CC(C)CC(N=C1NC(C)(C)Cc2ccccc21)C(=O)O` (configuration not stated), for which the Potency result is “inactive”.

As for `COc1cccc(CNC(=O)C2CC(=O)N(C3CCCCCCC3)C2)c1` (configuration not stated), the Potency result is “inactive”.

As to `CC(C)OCCCNc1ncnc2c1[nH]c1ccc(F)cc12`, the Potency was 2.91 µM (active).

As for `COc1ccc(NC(=O)c2cc(=O)[nH]c3ccccc23)cc1S(=O)(=O)N1CCOCC1`, the Potency result is “inactive”.

Turning to `O=C1COc2ccc(S(=O)(=O)NCCc3ccc(Cl)cc3)cc2N1`, the Potency entry was “inactive”.

As to `Cc1ccc(Cn2c(CCCNC(=O)C3CCCCC3)nc3ccccc32)cc1`, the Potency was 16.4 µM (active).

As for `CCCNC(=O)CCc1c(C)nc2c(c(C)nn2-c2ccccc2)c1C`, the Potency result was “inactive”.

Turning to `C=CCn1c(P(C)(=O)O)nc2ccccc21`, the Potency result was “inactive”.

With `COCC1CCCN(C(=O)c2ccc3oc(C(C)C)nc3c2)C1` (configuration not stated), the Potency entry is “inactive”.

As to `NC(=O)C1=C[C@@H](c2ccc3c(c2)OCO3)C[C@@H](OCCCCO)O1`, the Potency entry is “inactive”.

Turning to `O=C(NCc1ccco1)c1ccc(NS(=O)(=O)c2cccc([N+](=O)[O-])c2)cc1`, the Potency result was “inactive”.

Take `Cc1ccc(/C=N/NC(=O)CSc2nc3ccccc3o2)cc1`: the Potency is 18.4 µM (active).

With `CCC(=O)Nc1ccccc1N1CCN(S(C)(=O)=O)CC1`, the Potency result was “inactive”.

As to `CCOC(=O)c1cccc(NC(=O)c2cc(CN3CCCC3)on2)c1`, the Potency entry is “inactive”.

Take `COc1ccc(CCN2C(=O)C3CC=C(C)CC3C2=O)cc1OC` (configuration not stated): the Potency result is “inactive”.

For `COCCn1c(=O)[nH]c(=O)c2cc(C(=O)c3cc(OC)ccc3O)cnc21`, the Potency entry was “inactive”.

Take `CCCc1cc(=O)[nH]c(SCC(=O)c2c(N)n(CC(C)C)c(=O)n(C)c2=O)n1`: the Potency was 7.31 µM (active).

In the case of `Cc1ccc(CSc2nnc(-c3cnccn3)n2C)cc1`, the Potency result was “inactive”.

`COc1ccc(N2C(=O)c3ccccc3NC2c2ccc(OC)c(CN3CCOCC3)c2)cc1` (configuration not stated): the Potency result was “inactive”.

For `O=C(Cn1c[n+](CC(=O)c2ccc([N+](=O)[O-])cc2)cn1)c1ccc([N+](=O)[O-])cc1`, the Potency was 16.4 µM (active).

Regarding `Cc1cccc(C)c1NC(=O)C(c1ccccc1)N1CC(=O)Nc2ccccc21` (configuration not stated), the Potency entry was “inactive”.

As for `CC(=O)c1ccc(-c2cnc3c(NC=O)cc(-c4cccc(NS(C)(=O)=O)c4)cn23)cc1`, the Potency was 23.1 µM (active).

As to `CCCCCCC(=O)Nc1nc(C)c(-c2csc(Nc3cccc(OC)c3)n2)s1`, the Potency is 20.6 µM (active).

Take `COc1ccc2c(c1)c1ncn(Cc3ccccn3)c(=O)c1n2C`: the Potency entry is “inactive”.

For the molecule `Nc1ccccc1N`, the Potency result was “inactive and 4.86 µM (active)”.

With `C/C(=N\N1CCN(Cc2ccc(C)cc2)CC1)c1ccco1`, the Potency result is “inactive”.

Consider `Cc1nnc(SC(C)C(=O)c2c[nH]c3ccccc23)n1C1CC1` (configuration not stated), for which the Potency entry was “inactive”.

With `CCN1C(=O)C(=O)N(CC(=O)Nc2cc(C)ccc2C)C1=O`, the Potency entry is “inactive”.

In the case of `Cc1nnc(-c2ccc(Oc3ccc(C)c(C)c3)c([N+](=O)[O-])c2)o1`, the Potency was 16.4 µM (active).

Take `Oc1[nH]c2ccccc2c1N=Nc1c(F)c(F)c(F)c(F)c1F`: the Potency was 8.2 µM (active).

For `COCC(=O)N=Nc1c(O)[nH]c2ccccc12`, the Potency entry is “inactive”.

On to `C=CCn1c(SCC(=O)Nc2ccc(NC(C)=O)cc2)nc2sc(C)c(C)c2c1=O`, for which the Potency result is “inactive”.

As to `COC(=O)c1ccc(S(=O)(=O)N2CCc3ccccc3C2)cc1`, the Potency result is “inactive”.

Consider `CCOC(=O)Cn1c2c(c(-c3ccccc3OC)cc1=O)CCCC2`, for which the Potency entry was “inactive”.

Regarding `CCCNC(=O)CCn1cc(-c2ccc(OC)cc2)nc1CCN`, the Potency result was “inactive”.

Consider `O=C(Nc1ccccc1F)c1ccc(S(=O)(=O)N2CCCCCC2)cc1`, for which the Potency entry was “inactive”.

On to `Cc1cc(C)n2nc(C(=O)N3CCN(Cc4ccc5c(c4)OCO5)CC3)nc2n1`, for which the Potency entry is “inactive”.

`O=C(CCNS(=O)(=O)c1ccc(Br)cc1)NCC1CCCO1` (configuration not stated): the Potency entry was “inactive”.

Regarding `COc1ccccc1-n1nnnc1SCC(=O)NC(=O)Cc1ccccc1`, the Potency result was “inactive”.

Turning to `Cc1c(Cl)cccc1NC(=S)NCc1ccc2c(c1)OCO2`, the Potency result was “inactive”.

As to `Cc1cc(Cl)ccc1NC(=S)NCCCN1CCCC1=O`, the Potency result was “inactive”.

For the molecule `O=C1/C(=C/c2ccc(F)cc2)SC(=S)N1CCCC(=O)N1CCCCC1CCO` (configuration not stated), the Potency was 16.4 µM (active).

`COc1ccccc1C(=O)NCCC(=O)NN1C(=O)NC2(CCCCC2)C1=O`: the Potency entry was “inactive”.

Turning to `Cc1nc(-c2ccccc2)sc1C(=O)/C=C/c1ccccc1`, the Potency was 23.1 µM (active).

As for `CCOC(=O)CN1C(=O)C(=O)c2cc(C)ccc21`, the Potency was 8.2 µM (active).

On to `CC1CCCCN1C(=S)NCc1ccccc1` (configuration not stated), for which the Potency result is “inactive”.

For `Cc1ccc(Oc2cnn(-c3ccccc3)c(=O)c2Br)cc1`, the Potency result is “inactive”.

With `CSCCC(=O)N1CCCC(CNC(=O)c2ccccc2Cl)C1` (configuration not stated), the Potency entry is “inactive”.

`CC(=O)N(OCc1ccc(OC(C)C)c(Cl)c1)C(C)=O`: the Potency result was “inactive”.

As to `CCCc1nnc(NC(=O)CCC(=O)NC2CC2)s1`, the Potency entry is “inactive”.

For `CCn1cc(C(=O)OCC(=O)Nc2cccc(C)c2)c(=O)c2ccc(C)nc21`, the Potency result was “inactive”.

Take `CCCN(C(=O)COC(=O)CNS(=O)(=O)c1ccc(NC(C)=O)cc1)C1CCS(=O)(=O)C1` (configuration not stated): the Potency entry is “inactive”.

Regarding `Cc1cc(C)cc(OCC(=O)Nc2cc(NC(=O)COc3cc(C)cc(C)c3)cc(C(=O)O)c2)c1`, the Potency result was “inactive”.

Take `Cc1ccc(C(=O)NC(=S)Nc2ccc(N3CCOCC3)cc2)cc1`: the Potency entry is “inactive”.

Regarding `CC[C@@H](C)[C@H](NC(=O)CCc1c(C)c2cc3c4c(oc3c(C)c2oc1=O)CCCC4)C(=O)O`, the Potency result is “inactive”.

In the case of `O=C(COC(=O)c1ccccc1SCC(=O)N1CCCC1)Nc1ccccc1OC(F)F`, the Potency result is “inactive”.

On to `COc1cc(C(=O)NCC(c2ccc(Cl)cc2)N2CCOCC2)cc(OC)c1OC` (configuration not stated), for which the Potency was 16.4 µM (active).

Regarding `O=C(Nc1ccc2c(c1)OCO2)c1ccc(N2C(=O)c3ccccc3C2=O)cc1`, the Potency entry was “inactive”.

Take `Cc1nn(CC(=O)N2CCCCC2)c(=O)c2nn(-c3ccccc3)c(C)c12`: the Potency result is “inactive”.

With `COc1cccc(NC(=O)COc2cccnc2[N+](=O)[O-])c1`, the Potency entry is “inactive”.

Take `O=[N+]([O-])c1ccc(C=NN=Cc2ccc([N+](=O)[O-])cc2)cc1`: the Potency entry is “inactive”.

Take `O=S1(=O)CSCS(=O)(=O)C1`: the Potency entry is “inactive”.

With `COc1ccc2ncc3c(-c4ccc(C)c(C)c4)nn(CC(=O)NC4CCCC4)c3c2c1`, the Potency was 5.17 µM (active).

Regarding `Cc1nn(CCOc2ccc(Br)cc2)c(C)c1[N+](=O)[O-]`, the Potency result is “inactive”.

`O=C(Nc1ccccc1Cl)N1CCC(CN2CCCC2)CC1`: the Potency entry is “inactive”.

Consider `Cc1ccc(-c2noc(CSc3nnc(-c4cccs4)n3C)n2)cc1`, for which the Potency entry is “inactive”.

Take `CCCNC(=O)c1cc(C2CCCCN2S(=O)(=O)c2cn(C)cn2)on1` (configuration not stated): the Potency result is “inactive”.

Consider `Cc1noc(C)c1S(=O)(=O)N(C)C[C@H]1Oc2ccc(NC(=O)C3CC3)cc2C(=O)N([C@H](C)CO)C[C@@H]1C`, for which the Potency result was “inactive”.

Consider `O=C(CSc1nc2ccccc2[nH]1)Nc1nc(-c2ccccc2)c(-c2ccccc2)o1`, for which the Potency result was “inactive”.

On to `COc1cccc(OC)c1C(=O)Nc1ccc2c(c1)n(C)c(=O)n2C`, for which the Potency result was “inactive”.

Consider `COc1ccc(N=C2C=CC(=O)O2)cc1`, for which the Potency was 5.17 µM (active).

Consider `Cc1csc(=Nc2ccccc2)n1CCO`, for which the Potency result was “inactive”.

With `CCC(C)Cn1c(O)cc2nn(-c3nc4ccccc4s3)c(=O)c-2c1C` (configuration not stated), the Potency is 14.6 µM (active).

With `COc1cc(NC(=O)CSc2nnc3ccc(-c4ccncc4)nn23)cc(OC)c1`, the Potency entry is “inactive”.

On to `O=C(COC(=O)/C=C/c1cccs1)NC1CCCCC1`, for which the Potency entry was “inactive”.

Turning to `C/C(COc1ccccc1)=N\NC(=O)c1nnn(-c2nonc2N)c1-c1ccc(C)cc1`, the Potency result is “inactive”.

Regarding `CC(NCc1cccs1)C(=O)Nc1cc(Cl)cc(Cl)c1` (configuration not stated), the Potency entry is “inactive”.

With `Cc1ccc(C(=O)NCCNC(=O)c2cnccn2)cc1`, the Potency entry was “inactive”.

Take `CCCCNC(=O)C[C@@H]1C[C@@]2(C(=O)OCC)CCC=C2N(Cc2cccc3ccccc23)C1=O`: the Potency is 16.4 µM (active).

`Fc1cccc(Cc2noc(CN3CCN(c4cnccn4)CC3)n2)c1`: the Potency entry is “inactive”.

Consider `Cc1ccc2occ(/C=N/NC(=O)c3ccccc3C)c(=O)c2c1`, for which the Potency is 16.4 µM (active).

Consider `Cc1cccc(CS(=O)(=O)c2ncc(Cl)c(C(=O)Nc3ccc(F)cc3)n2)c1`, for which the Potency is 1.3 µM (active).

With `CCCCN(C)c1nnc(NC(=O)Nc2ccc(Br)c(C)c2)s1`, the Potency entry is “inactive”.

For the molecule `CCn1c(-c2cccnc2Cl)nc2cc(C)c(C)cc21`, the Potency result is “inactive”.

In the case of `C[C@H](NC(=O)c1ccccc1Cl)C(=O)OCCOc1cccc(Cl)c1`, the Potency entry was “inactive”.

As for `Cc1nn(C(C)(C)C)c(OC(=O)CC(C)C)c1S(=O)(=O)c1ccccc1`, the Potency result is “inactive”.

`COc1ccc(-n2c(=O)c3ccccc3n(Cc3ccccc3Cl)c2=O)cc1`: the Potency result is “inactive”.

On to `CC(=O)Nc1cccc(C(=O)OCC(=O)c2ccc3c(c2)OCO3)c1`, for which the Potency result was “inactive”.

Consider `COc1ccc(OCCCn2c(C3CC(=O)N(c4ccc(F)cc4)C3)nc3ccccc32)cc1` (configuration not stated), for which the Potency is 18.4 µM (active).

Turning to `Cc1ccc(C2=CSC3=NS(=O)(=O)CCN23)cc1C`, the Potency entry was “inactive”.

Consider `O=C(CC(n1cncn1)C(Cl)(Cl)Cl)c1ccc([N+](=O)[O-])cc1` (configuration not stated), for which the Potency was 16.4 µM (active).

Regarding `CCN(CC(=O)Nc1c(F)cccc1F)C(=O)c1ccc(Sc2nncn2C)c([N+](=O)[O-])c1`, the Potency result was “inactive”.

Turning to `Cc1nc(NNC(=O)c2ccccc2)cc(-c2ccccc2)n1`, the Potency entry is “inactive”.

Consider `O=C1CC[C@@H]2CC3(C[C@@H]4CCN1[C@H]24)Nc1cc([N+](=O)[O-])ccc1NC3=NC1CCCCC1` (some centres not stated), for which the Potency result is “inactive”.

Take `Cc1ccc(C(=O)Nc2ccc(OCc3cc(=O)n4c(C)csc4n3)cc2)cc1`: the Potency entry is “inactive”.

For the molecule `O=C(Cc1csc(Nc2nc(=S)[nH]c3ccccc23)n1)NCCCN1CCN(c2cccc(Cl)c2)CC1`, the Potency was 16.4 µM (active).

Consider `CCN(C(=O)Nc1cccc2ccccc12)c1ccccc1`, for which the Potency is 23.1 µM (active).

Turning to `COc1ccc2oc(N)c(C=O)c(=O)c2c1`, the Potency entry is “inactive”.

For `CCCN(CC(=O)Nc1ccc(OC)c(OC)c1)CC(=O)Nc1ccc(F)c(F)c1F`, the Potency result was “inactive”.

As to `CC1(C)CC(=O)C=C(Nc2ccccc2)C1`, the Potency entry was “inactive”.

For `COc1ccc(C(C)C)cc1-c1ccc2nncn2c1`, the Potency entry was “inactive”.

In the case of `NC(=O)COC(=O)c1cc(S(=O)(=O)N2CCN(c3ccccc3)CC2)ccc1Cl`, the Potency result is “inactive”.

As for `COC(=O)c1c(NC(=O)c2cc(=O)c3c(C)cc(C)cc3o2)sc2c1CCCC2`, the Potency entry is “inactive”.

Turning to `CC(=O)Nc1ccc(NC(=O)C(C)n2c3ccccc3c3nc(=O)cc(C)n32)cc1` (configuration not stated), the Potency result was “inactive”.

Turning to `Cc1cccc(C(=O)N2CCc3cc(CNC(=O)Cc4ccc(F)cc4)ccc32)c1`, the Potency is 16.4 µM (active).
